PubChem BioAssay (EPA / NIEHS)
Values joined by “and” are separate entries in the source; they are usually repeats but may differ in a detail not shown here. Equal values may be shown once. Records with an inconclusive call do not appear. A structure can be active in one record and inactive in another. Active and inactive are the calls of the source. Rule for the calls, unless noted: active = hit-call score of the fitted dose curve at least 0.9, where 1 is the maximum; inconclusive = response in the unintended direction; inactive = score below 0.9.

What was measured:
[1] = biological target: human Peroxisome Proliferator-activated Receptor alpha (PPARa), PPARA (gene 5465) (UniProt Q07869); experiment: ATG_PPARa_TRANS: Attagene TRANS-FACTORIAL HepG2 Assay for human Peroxisome Proliferator-activated Receptor alpha (PPARa) (AID 2283001);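 for AC50: potency for gain of reporter signal over DMSO so agonist or activator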
Sequence of human Peroxisome Proliferator-activated Receptor alpha (PPARa), PPARA (gene 5465) (Q07869 whole entry, looked up): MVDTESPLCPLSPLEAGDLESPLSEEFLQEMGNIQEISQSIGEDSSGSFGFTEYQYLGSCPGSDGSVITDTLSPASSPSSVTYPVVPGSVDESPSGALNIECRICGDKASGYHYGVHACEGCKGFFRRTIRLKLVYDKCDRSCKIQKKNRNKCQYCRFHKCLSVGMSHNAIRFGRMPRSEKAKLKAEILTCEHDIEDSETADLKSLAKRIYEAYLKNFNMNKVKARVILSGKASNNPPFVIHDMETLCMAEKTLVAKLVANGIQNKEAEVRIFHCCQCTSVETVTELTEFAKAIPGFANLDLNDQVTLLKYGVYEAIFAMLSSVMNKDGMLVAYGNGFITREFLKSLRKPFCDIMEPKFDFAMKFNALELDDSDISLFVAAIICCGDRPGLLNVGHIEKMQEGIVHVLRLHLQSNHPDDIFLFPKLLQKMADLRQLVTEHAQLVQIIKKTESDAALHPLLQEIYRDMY
Method in brief: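 HepG2, transient MRTU transfection, 24 h treatment. RT-PCR → FAM labelling → capillary electrophoresis. Fit vs DMSO, positive direction.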

[2] = biological target: human Peroxisome Proliferator-activated Receptor delta (PPARd), PPARD (gene 5467) (UniProt Q03181); experiment: ATG_PPARd_TRANS: Attagene TRANS-FACTORIAL HepG2 Assay for human Peroxisome Proliferator-activated Receptor delta (PPARd) (AID 2283002)
Sequence of human Peroxisome Proliferator-activated Receptor delta (PPARd), PPARD (gene 5467) (Q03181 whole entry, looked up, the tested form may be a part): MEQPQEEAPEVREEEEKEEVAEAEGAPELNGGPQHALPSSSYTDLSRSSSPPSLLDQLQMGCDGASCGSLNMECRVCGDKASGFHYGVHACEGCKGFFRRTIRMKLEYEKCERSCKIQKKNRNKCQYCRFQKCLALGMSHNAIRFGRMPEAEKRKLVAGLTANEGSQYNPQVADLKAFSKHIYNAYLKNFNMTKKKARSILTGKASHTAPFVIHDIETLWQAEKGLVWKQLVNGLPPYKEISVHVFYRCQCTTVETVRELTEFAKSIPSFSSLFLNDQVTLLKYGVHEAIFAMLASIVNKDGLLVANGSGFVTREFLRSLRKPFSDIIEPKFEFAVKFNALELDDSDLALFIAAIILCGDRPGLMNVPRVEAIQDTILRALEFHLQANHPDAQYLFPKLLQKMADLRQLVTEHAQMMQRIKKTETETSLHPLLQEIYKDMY
Method in brief: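 Fluorescence from capillary electrophoresis of labelled RT-PCR reporter fragments gives the signal; DMSO sets baseline. Cells: HepG2 transiently carrying GAL4-UAS reporter units plus chimeric nuclear receptor-Gal4 proteins, exposed to chemicals for 24 h.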

[3] = biological target: Retinoic acid receptor alpha (Homo sapiens) (UniProt P10276); experiment: ATG_RARa_TRANS: Attagene TRANS-FACTORIAL HepG2 Assay for human Retinoic Acid Receptor alpha (RARa) (AID 2283005)
Method in brief: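 HepG2 transiently transfected with multiplex GAL4-UAS reporter units including a human RARa–GAL4 chimera; 24 h compound exposure. Reporter mRNA quantified by RT-PCR, 6-FAM labeling and capillary electrophoresis; gain of signal versus DMSO.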

[4] = biological target: Peroxisome proliferator-activated receptor gamma (Homo sapiens) (UniProt P37231); experiment: ATG_PPARg_TRANS: Attagene TRANS-FACTORIAL HepG2 Assay for human Peroxisome Proliferator-activated Receptor-gamma (PPARg) (AID 2283007)
Sequence of Peroxisome proliferator-activated receptor gamma (Homo sapiens) (P37231 whole entry, looked up): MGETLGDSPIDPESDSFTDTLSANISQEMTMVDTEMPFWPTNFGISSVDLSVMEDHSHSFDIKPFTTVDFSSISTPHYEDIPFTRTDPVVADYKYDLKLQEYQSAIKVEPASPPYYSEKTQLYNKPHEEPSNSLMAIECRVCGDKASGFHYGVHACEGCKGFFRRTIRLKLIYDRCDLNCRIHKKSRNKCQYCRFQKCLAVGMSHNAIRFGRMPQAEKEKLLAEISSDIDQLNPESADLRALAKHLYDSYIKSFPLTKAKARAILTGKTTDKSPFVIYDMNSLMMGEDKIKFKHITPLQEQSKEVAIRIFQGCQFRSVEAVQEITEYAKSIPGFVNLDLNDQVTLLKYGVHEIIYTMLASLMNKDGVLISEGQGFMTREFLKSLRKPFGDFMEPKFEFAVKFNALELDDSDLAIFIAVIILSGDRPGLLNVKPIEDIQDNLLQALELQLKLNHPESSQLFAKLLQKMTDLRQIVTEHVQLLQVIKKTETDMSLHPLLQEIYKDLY
Method in brief: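 Multiplexed reporter transcription units in HepG2, 24 h dosing, reporter transcripts quantified by fluorescent RT-PCR and capillary electrophoresis. Increase over DMSO scored.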

[5] = biological target: Nuclear receptor subfamily 1 group I member 2 (Homo sapiens) (UniProt O75469); experiment: ATG_PXR_TRANS: Attagene TRANS-FACTORIAL HepG2 Assay for human Pregnane X Receptor (PXR) (AID 2283008)
Sequence of Nuclear receptor subfamily 1 group I member 2 (Homo sapiens) (O75469 whole entry, looked up, the tested form may be a part): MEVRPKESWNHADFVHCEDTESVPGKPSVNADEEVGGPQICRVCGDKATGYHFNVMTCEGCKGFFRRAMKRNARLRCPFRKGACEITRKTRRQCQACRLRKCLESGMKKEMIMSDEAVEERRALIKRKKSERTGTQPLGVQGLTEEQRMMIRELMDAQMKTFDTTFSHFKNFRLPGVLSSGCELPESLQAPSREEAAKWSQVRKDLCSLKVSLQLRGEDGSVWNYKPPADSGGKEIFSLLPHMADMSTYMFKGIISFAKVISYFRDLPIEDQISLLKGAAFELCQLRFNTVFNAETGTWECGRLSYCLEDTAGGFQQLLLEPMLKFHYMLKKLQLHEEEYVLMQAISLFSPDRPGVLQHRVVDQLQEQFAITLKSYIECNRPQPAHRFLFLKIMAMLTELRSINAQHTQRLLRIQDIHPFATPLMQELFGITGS
Method in brief: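 HepG2 transfected (FuGene 6) with GAL4-UAS reporter units + PXR-Gal4 chimera; dosed 24 h. Total RNA → oligo(dT) RT → PCR → 6-FAM primer extension → HpaI cut → CE. Gain-of-signal vs DMSO.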

[6] = biological target: human Retinoic Acid Receptor gamma (RARg), RARG (gene 5916) (UniProt P13631); experiment: ATG_RARg_TRANS: Attagene TRANS-FACTORIAL HepG2 Assay for human Retinoic Acid Receptor gamma (RARg) (AID 2283009)
Sequence of human Retinoic Acid Receptor gamma (RARg), RARG (gene 5916) (P13631 whole entry, looked up, the tested form may be a part): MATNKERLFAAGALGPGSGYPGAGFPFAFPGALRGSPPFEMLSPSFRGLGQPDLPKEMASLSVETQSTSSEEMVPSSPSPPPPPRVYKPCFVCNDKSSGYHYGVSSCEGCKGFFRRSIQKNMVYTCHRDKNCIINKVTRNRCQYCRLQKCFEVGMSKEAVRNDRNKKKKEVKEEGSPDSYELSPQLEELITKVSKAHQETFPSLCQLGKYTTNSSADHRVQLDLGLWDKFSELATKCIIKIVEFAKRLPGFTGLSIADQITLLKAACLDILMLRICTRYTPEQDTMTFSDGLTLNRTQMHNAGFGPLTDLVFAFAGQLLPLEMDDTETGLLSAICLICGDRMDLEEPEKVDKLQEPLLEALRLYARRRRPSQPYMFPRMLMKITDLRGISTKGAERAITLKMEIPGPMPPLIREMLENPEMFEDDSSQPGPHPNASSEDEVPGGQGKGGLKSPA
Method in brief: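 Transactivation of exogenous RARg-Gal4 fusion measured as reporter transcript induction after 24 h in transfected HepG2 cells. RNA reverse-transcribed, amplified, fluorescently labeled and resolved by capillary electrophoresis; increase relative to DMSO.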

[7] = biological target: human RAR-related Orphan Receptor beta (RORb), RORB (gene 6096) (UniProt Q92753); experiment: ATG_RORb_TRANS: Attagene TRANS-FACTORIAL HepG2 Assay for human RAR-related Orphan Receptor beta (RORb) (AID 2283010)
Method in brief: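 Read-out is reporter mRNA induction, quantified by RT-PCR with fluorescent capillary electrophoresis, 24 h post-dose in transiently transfected HepG2 expressing exogenous NR-Gal4 chimera. Activity fitted upward versus DMSO.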

[8] = biological target: Retinoic acid receptor RXR-alpha (Homo sapiens) (UniProt P19793); experiment: ATG_RXRa_TRANS: Attagene TRANS-FACTORIAL HepG2 Assay for human Retinoid X Receptor alpha (RXRa) (AID 2283012)
Sequence of Retinoic acid receptor RXR-alpha (Homo sapiens) (P19793 whole entry, looked up, the tested form may be a part): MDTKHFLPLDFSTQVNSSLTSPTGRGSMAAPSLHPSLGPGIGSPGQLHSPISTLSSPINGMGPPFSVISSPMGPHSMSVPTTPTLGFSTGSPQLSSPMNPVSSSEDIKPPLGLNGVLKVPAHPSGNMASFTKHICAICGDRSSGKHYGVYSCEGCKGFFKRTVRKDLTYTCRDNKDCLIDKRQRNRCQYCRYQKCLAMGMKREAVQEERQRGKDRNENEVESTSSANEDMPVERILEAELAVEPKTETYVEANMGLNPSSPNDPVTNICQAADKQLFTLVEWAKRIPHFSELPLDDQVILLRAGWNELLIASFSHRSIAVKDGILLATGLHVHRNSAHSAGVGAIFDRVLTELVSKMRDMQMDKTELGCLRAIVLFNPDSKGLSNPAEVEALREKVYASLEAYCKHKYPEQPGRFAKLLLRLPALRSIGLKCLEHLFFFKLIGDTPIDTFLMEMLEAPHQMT
Method in brief: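 TRANS format reporting activity of exogenous RXRa-Gal4 chimera in transiently transfected HepG2, 24 h exposure. Reporter transcripts quantified by RT-PCR with capillary electrophoresis, with gain of signal scored relative to DMSO.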

[9] = biological target: human Retinoid X Receptor beta (RXRb), RXRB (gene 6257) (UniProt P28702); experiment: ATG_RXRb_TRANS: Attagene TRANS-FACTORIAL HepG2 Assay for human Retinoid X Receptor beta (RXRb) (AID 2283013)
Sequence of human Retinoid X Receptor beta (RXRb), RXRB (gene 6257) (P28702 whole entry, looked up, the tested form may be a part): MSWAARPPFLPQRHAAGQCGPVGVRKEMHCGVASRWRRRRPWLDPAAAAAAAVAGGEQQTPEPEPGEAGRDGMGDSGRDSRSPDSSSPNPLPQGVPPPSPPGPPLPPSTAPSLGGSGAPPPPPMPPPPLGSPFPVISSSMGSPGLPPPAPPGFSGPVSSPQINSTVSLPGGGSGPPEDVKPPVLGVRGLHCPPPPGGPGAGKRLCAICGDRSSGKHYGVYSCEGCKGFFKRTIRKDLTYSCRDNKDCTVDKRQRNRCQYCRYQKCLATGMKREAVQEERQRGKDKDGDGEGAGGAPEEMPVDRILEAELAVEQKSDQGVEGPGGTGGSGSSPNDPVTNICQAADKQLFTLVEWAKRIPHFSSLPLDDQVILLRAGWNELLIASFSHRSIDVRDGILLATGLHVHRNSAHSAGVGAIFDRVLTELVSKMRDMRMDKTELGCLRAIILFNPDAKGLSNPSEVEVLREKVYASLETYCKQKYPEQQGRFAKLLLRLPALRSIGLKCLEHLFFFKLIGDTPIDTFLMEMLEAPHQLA
Method in brief: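 Readout is reporter transcript induction after 24 h dosing. It is measured by RT-PCR of total RNA followed by fluorescent capillary electrophoresis. HepG2 liver cells carry transfected multiple reporter units driven by an exogenous RXRb-Gal4 fusion; activity is relative to DMSO.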

[10] = biological target: human Thyroid Receptor alpha (THRa1), THRA (gene 7067) (UniProt P10827); experiment: ATG_THRa1_TRANS: Attagene TRANS-FACTORIAL HepG2 Assay for human Thyroid Receptor alpha (THRa1) (AID 2283014)
Sequence of human Thyroid Receptor alpha (THRa1), THRA (gene 7067) (P10827 whole entry, looked up, the tested form may be a part): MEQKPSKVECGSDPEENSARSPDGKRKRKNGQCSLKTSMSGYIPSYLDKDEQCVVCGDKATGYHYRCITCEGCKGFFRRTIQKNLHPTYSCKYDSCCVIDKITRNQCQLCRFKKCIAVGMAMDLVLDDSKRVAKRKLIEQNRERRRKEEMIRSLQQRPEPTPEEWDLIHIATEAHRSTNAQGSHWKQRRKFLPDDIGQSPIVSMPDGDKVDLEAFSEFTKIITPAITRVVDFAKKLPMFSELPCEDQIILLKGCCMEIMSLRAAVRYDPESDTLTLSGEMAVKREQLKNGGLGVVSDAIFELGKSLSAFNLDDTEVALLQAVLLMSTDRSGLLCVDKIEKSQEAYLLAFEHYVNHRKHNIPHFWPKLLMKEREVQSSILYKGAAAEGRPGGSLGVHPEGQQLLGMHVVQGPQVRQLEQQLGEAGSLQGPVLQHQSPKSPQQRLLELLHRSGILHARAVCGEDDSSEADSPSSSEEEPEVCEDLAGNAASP
Method in brief: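 First, HepG2 cells receive multiple GAL4-UAS reporter units and the chimeric receptor. They are then dosed for 24 h, after which RNA is reverse-transcribed, amplified, labelled, HpaI-cut and sized by capillary electrophoresis; gain relative to DMSO is scored.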

[11] = biological target: human Retinoic Acid Receptor beta (RARb), RARB (gene 5915) (UniProt P10826); experiment: ATG_RARb_TRANS: Attagene TRANS-FACTORIAL HepG2 Assay for human Retinoic Acid Receptor beta (AID 2283004)
Sequence of human Retinoic Acid Receptor beta (RARb), RARB (gene 5915) (P10826 whole entry, looked up, the tested form may be a part): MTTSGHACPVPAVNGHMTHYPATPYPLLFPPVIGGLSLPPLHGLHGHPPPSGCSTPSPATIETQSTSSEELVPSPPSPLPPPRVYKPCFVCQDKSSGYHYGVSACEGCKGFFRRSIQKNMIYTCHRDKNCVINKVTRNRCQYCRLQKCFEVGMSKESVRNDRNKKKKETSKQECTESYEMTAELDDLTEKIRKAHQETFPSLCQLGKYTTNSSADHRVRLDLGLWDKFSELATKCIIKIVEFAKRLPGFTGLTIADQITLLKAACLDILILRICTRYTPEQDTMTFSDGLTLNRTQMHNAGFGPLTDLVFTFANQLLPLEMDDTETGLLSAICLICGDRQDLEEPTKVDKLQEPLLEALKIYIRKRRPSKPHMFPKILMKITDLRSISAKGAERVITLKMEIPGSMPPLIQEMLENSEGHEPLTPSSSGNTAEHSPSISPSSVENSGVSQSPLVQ
Method in brief: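 HepG2, transient MRTU transfection, NR–Gal4 chimera, 24 h treatment; RT-PCR plus CE fluorescence detection of reporter mRNA; gain of signal vs DMSO.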

[12] = read-out: Intercellular Adhesion Molecule 1 (ICAM1), ICAM1 (gene 3383); experiment: BSK_3C_ICAM1: BioMAP Diversity Plus: 3C Assay for Intercellular Adhesion Molecule 1 (ICAM1) Biomarker Activity (AID 2283003; active = hit-call score of the fitted dose curve at least 0.9, where 1 is the maximum; inactive = score below 0.9); settings: primary human endothelial cells (HUVEC); actives raise or lower the signal
Method in brief: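 ELISA readout of ICAM1 in human umbilical vein endothelial cells in the 3C system, taken 24 h post-dose. Gain or loss of signal versus DMSO was fitted in both directions, with SRB total-protein staining run in parallel.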

[13] = BSK_3C_Proliferation: Cell Proliferation Assessment in the BioMAP Diversity Plus: 3C Assay (AID 2283006; active = hit-call score of the fitted dose curve at least 0.9, where 1 is the maximum; inactive = score below 0.9;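 note: potency may reflect either rise or fall in cell number versus DMSO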); settings: primary human endothelial cells (HUVEC)
Method in brief: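 Proliferation as total protein: sulforhodamine B (0.1%) stain of TCA-fixed subconfluent human umbilical vein endothelial cells, absorbance 560 nm, 48 h after dosing. Activity fitted in both directions against DMSO baseline.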

[14] = read-out: Interleukin-1 alpha (IL1a), IL1A (gene 3552); experiment: BSK_BE3C_IL1a: BioMAP Diversity Plus: BE3C Assay for Interleukin-1 alpha (IL1a) Biomarker Activity (AID 2283016; active = hit-call score of the fitted dose curve at least 0.9, where 1 is the maximum; inactive = score below 0.9); settings: primary human bronchial epithelial cells; actives raise or lower the signal
Method in brief: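 IL-1a measured by ELISA after 24 h treatment of human primary bronchial epithelial cells, with gain or loss of signal fitted versus DMSO. Parallel cultures stained with SRB gauge overt cytotoxicity.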

[15] = read-out: Monocyte Chemoattractant Protein-1 (MCP1), CCL2 (gene 6347); experiment: BSK_3C_MCP1: BioMAP Diversity Plus: 3C Assay for Monocyte Chemoattractant Protein-1 (MCP1) Biomarker Activity (AID 2283017; active = hit-call score of the fitted dose curve at least 0.9, where 1 is the maximum; inactive = score below 0.9); settings: primary human endothelial cells (HUVEC); actives raise or lower the signal
Method in brief: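 Endothelial cells from human umbilical vein are dosed with chemical, cultured 24 h, then assayed for MCP-1 by ELISA; both increases and decreases are modelled against DMSO controls.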

[16] = read-out: Monocyte Chemoattractant Protein-1 (MCP1), CCL2 (gene 6347); experiment: BSK_4H_MCP1: BioMAP Diversity Plus: 4H Assay for Monocyte Chemoattractant Protein-1 (MCP1) Biomarker Activity (AID 2283018; active = hit-call score of the fitted dose curve at least 0.9, where 1 is the maximum; inactive = score below 0.9); settings: primary human endothelial cells (HUVEC); actives raise or lower the signal
Method in brief: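 ELISA of MCP-1 (CCL2) 24 h after chemical dosing of HUVEC in the BioMAP 4H system. Gain or loss versus DMSO fitted; parallel SRB staining (560 nm) tracked overt cytotoxicity.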

[17] = read-out: Human Leukocyte Antigen - DR isotype (HLADR), HLA-DRA (gene 3122); experiment: BSK_3C_HLADR: BioMAP Diversity Plus: 3C Assay for Human Leukocyte Antigen - DR isotype (HLADR) Biomarker Activity (AID 2283019; active = hit-call score of the fitted dose curve at least 0.9, where 1 is the maximum; inactive = score below 0.9); settings: primary human endothelial cells (HUVEC); actives raise or lower the signal
Method in brief: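 Endothelial cells from human umbilical vein are treated with test chemical; after 24 h, HLA-DR levels are measured by ELISA. Data are fitted in both directions using DMSO as the baseline.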

[18] = read-out: Interleukin-8 (IL8), CXCL8 (gene 3576); experiment: BSK_3C_IL8: BioMAP Diversity Plus: 3C Assay for Interleukin-8 (IL8) Biomarker Activity (AID 2283020; active = hit-call score of the fitted dose curve at least 0.9, where 1 is the maximum; inactive = score below 0.9); settings: primary human endothelial cells (HUVEC); actives raise or lower the signal
Method in brief: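 IL-8 was measured by ELISA in HUVEC cultures 24 h after chemical dosing, with gain or loss of signal fitted relative to DMSO. Parallel SRB total-protein staining tracked overt cytotoxicity.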

[19] = biological target: human RAR-related Orphan Receptor gamma (RORg), RORC (gene 6097) (UniProt P51449); experiment: ATG_RORg_TRANS: Attagene TRANS-FACTORIAL HepG2 Assay for human RAR-related Orphan Receptor gamma (RORg) (AID 2283011)
Method in brief: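 Activity is scored as increase in GAL4-UAS reporter mRNA over DMSO, detected by fluorescent RT-PCR and capillary electrophoresis in HepG2 cells transiently expressing a RORg-Gal4 chimera, 24 h after dosing.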

[20] = read-out: E-selectin (Homo sapiens) (UniProt P16581); experiment: BSK_3C_Eselectin: BioMAP Diversity Plus: 3C Assay for Eselectin Biomarker Activity (AID 2283015; active = hit-call score of the fitted dose curve at least 0.9, where 1 is the maximum; inactive = score below 0.9); settings: primary human endothelial cells (HUVEC); actives raise or lower the signal
Method in brief: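 Human vascular endothelium from umbilical vein is exposed to test chemicals for 24 h. E-selectin levels are read by ELISA and compared with DMSO controls.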

Measured: AC50

Sequence of E-selectin (Homo sapiens) (P16581 whole entry, looked up): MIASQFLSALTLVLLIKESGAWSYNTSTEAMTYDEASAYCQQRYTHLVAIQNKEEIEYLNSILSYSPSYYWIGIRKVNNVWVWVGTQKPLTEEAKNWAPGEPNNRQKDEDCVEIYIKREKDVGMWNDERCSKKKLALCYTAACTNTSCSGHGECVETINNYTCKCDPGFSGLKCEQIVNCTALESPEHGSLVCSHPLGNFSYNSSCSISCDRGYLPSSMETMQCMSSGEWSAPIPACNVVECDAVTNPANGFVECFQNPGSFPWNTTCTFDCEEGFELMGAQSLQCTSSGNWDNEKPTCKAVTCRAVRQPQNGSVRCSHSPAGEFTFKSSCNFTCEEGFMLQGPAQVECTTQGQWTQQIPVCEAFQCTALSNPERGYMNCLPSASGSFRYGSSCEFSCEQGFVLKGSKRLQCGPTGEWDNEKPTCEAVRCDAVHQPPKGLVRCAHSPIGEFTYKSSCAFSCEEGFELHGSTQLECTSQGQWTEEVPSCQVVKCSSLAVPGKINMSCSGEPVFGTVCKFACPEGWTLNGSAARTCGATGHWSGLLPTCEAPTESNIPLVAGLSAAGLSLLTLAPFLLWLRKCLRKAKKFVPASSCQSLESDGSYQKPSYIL

O=C(Nc1cccc(C(F)(F)F)c1)c1cc(Br)cc(Br)c1O
inactive: [2] | [3] | [6] | [7] | [8] | [9] | [10]
active: [1] 1.58 µM | [4] 2.57 µM | [5] 1.07 µM

Nc1ccc(N=Nc2ccccc2)c(N)n1
inactive: [2] | [3] | [5] | [8] | [9]
active: [1] 44.6 µM | [4] 59.4 µM

CC(C)c1ccc2c(C(C)C)cc(C(C)C)c(S(=O)(=O)O)c2c1
inactive: [1] | [2] | [11] | [7] | [8]
active: [4] 25.1 µM | [5] 1.23 µM

COCc1c(C(C)C)nc(C(C)C)c(/C=C/[C@@H](O)C[C@@H](O)CC(=O)O)c1-c1ccc(F)cc1
inactive: [1] | [2] | [12] | [8] | [9] | [14]
active: [13] 39 nM | [4] 12.8 µM | [5] 1.76 µM | [15] 4.73 µM | [16] 7.77 nM | [17] 106 nM | [18] 0.0685 µM

CCCCC/C=C\C/C=C\CCCCCCCC(=O)OC
active: [1] 32 µM | [2] 100 µM | [12] 32.7 µM | [13] 27100 nM | [4] 4.68 µM | [5] 47.6 µM | [20] 29.6 µM | [14] 20 µM | [15] 34.4 µM | [17] 28700 nM
inactive: [19] | [8] | [16] | [18]

CCCCC(CC)COC(=O)c1ccccc1 (stereo not drawn)
active: [9] 60.9 µM
inactive: [1] | [2] | [11] | [4] | [5] | [7] | [8] | [10]

Cc1cnc(NC(=O)C2=C(O)c3ccccc3S(=O)(=O)N2C)s1
active: [4] 40.4 µM
inactive: [1] | [2] | [11] | [3] | [7] | [8] | [9]

O=C(Nc1ccccc1)c1ccccc1O
active: [4] 55.9 µM
inactive: [1] | [2] | [3] | [5] | [6] | [8] | [10]

O=C(O)CCCC[C@@H]1SC[C@@H]2NC(=O)N[C@@H]21
inactive: [1] | [2] | [3] | [4] | [5] | [7] | [8] | [9] | [10]

Nc1ccc(N)c(Cl)c1
active: [2] 68 µM | [13] 13.1 µM and 16.2 µM | [5] 4.08 µM | [20] 5.26 µM | [14] 20 µM | [15] 32.4 µM and 31.9 µM | [16] 26.1 µM and 14.6 µM | [17] 30.2 µM and 31.4 µM
inactive: [1] | [12] | [3] | [20] | [14] | [18]

CCCCCCCCCCCCCCCCCC#N
inactive: [1] | [2] | [3] | [4] | [5] | [6] | [7] | [19] | [8]
